PKM2 inh – qHTS Assay for Inhibitors of Human Muscle isoform 2 Pyruvate Kinase; Pyruvate kinase PKM (Homo sapiens), P14618; purified PKM2, ATP generation, Kinase-Glo luminescence; Potency, µM (series often up to 57.5 µM), without a hit: at the highest dose activity change, negative = inhibition, actives largely listed as inhibitors; actives 0.058% (n = 260,000); further: potency means the concentration at half of the fitted maximal effect; nearly all actives have a fitted effect of over 60% in size
Target sequence (P14618 whole entry, looked up, canonical isoform): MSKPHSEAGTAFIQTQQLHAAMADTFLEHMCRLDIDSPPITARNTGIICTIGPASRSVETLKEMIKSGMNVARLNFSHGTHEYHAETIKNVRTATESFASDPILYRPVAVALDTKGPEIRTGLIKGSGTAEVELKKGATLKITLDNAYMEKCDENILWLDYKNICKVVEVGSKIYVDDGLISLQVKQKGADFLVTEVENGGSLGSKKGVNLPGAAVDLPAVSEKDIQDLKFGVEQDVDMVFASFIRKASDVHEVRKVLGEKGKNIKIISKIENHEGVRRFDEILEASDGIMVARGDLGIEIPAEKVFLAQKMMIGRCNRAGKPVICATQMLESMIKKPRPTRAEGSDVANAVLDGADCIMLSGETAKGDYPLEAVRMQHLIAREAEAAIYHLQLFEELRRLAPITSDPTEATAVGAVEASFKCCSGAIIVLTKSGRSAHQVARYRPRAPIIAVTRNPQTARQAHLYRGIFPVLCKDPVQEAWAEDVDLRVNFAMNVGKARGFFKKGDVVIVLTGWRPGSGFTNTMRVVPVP
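Coupled luciferase luminescence (Kinase-Glo) detects ATP generated from 0.1 mM ADP and 0.5 mM PEP in imidazole buffer pH 7.2 with KCl, MgCl2; 1 h at room temperature. Enzyme at intermediate activity; normalized to uninhibited and no-enzyme controls.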
PKM2 inh CRC – Confirmation Concentration-Response Assay for Inhibitors of Human Muscle isoform 2 Pyruvate Kinase | shares compounds with PKM2 inh | purified hPK-M2, Kinase-Glo ATP luminescence, 1 h | Potency, µM (top dose mostly 57.5 µM), inactives show top-dose activity change, negative = inhibition, usual class: inhibitors | actives 50% (n = 55) | AID 2263, 2010
PKM2 FLuc cs – Secondary assay for Inhibitors of Human Pyruvate Kinase M2 isoform: FLuc Counterscreen. shares compounds with PKM2 inh. Kinase-Glo firefly luciferase, luminescence, 8 min. Potency, µM (series often up to 57.5 µM), for the others: at the top dose activity, negative = inhibition, hits mostly inhibitors. actives 30% (n = 55). AID 2265, 2010
PKM2 LDH couple – Secondary assay for Inhibitors of Human Pyruvate Kinase M2 isoform; Potency, µM (top dose mostly 57.5 µM), without a hit: at the top dose activity change, negative = inhibition, usual class: inhibitors; shares compounds with PKM2 inh; 55 tested, under 10 active; purified hPK-M2, LDH-coupled NADH fluorescence kinetic; AID 2267, 2010
* = called active by the depositor. This is one part of a sample in which hits are shown more often than they occur. The call rests on the fitted dose curve; in most records, active means well fitted curve in the direction sought with a large enough effect; inconclusive means small, poorly fitted or top-dose-only effect, or another doubt; inactive means no such curve, though single readings can be large; an effect the other way counts as inactive or inconclusive.

What do the screens show for `Cc1nc2cc(-c3ccccc3)sc2c(=O)n1N`?
PKM2 inh: 3.55µM*; PKM2 inh CRC: 3.66µM*; PKM2 FLuc cs: 2.59µM*; PKM2 LDH couple: -4.8%

Results for CCOC(=O)c1c(NC(=O)CSc2nc3cc(Cl)ccc3c(=O)n2Cc2ccco2)sc(C(=O)N(C)C)c1C ?
PKM2 inh: 45.9%

What do the screens show for `CC(=O)c1cc2c(cc1NC(=O)CSc1nc3ccccc3[nH]1)OCO2`?
PKM2 inh: 32.0%

How did COc1cccc(/C=N/NC(=O)c2cc3c(OC)cccc3[nH]2)c1O do in these assays?
PKM2 inh: 17.4%

Results for CCn1c(CCc2ccccc2)nc2ccccc21 ?
PKM2 inh: 30.9%

How did CCOc1ccc2nc(NS(=O)(=O)c3cccs3)sc2c1 do in these assays?
PKM2 inh: 58.1%

What do the screens show for `O=C(N1CCOCC1)N1CCN(S(=O)(=O)c2ccc(F)cc2)CC1`?
PKM2 inh: 31.7%

Results for CS(=O)(=O)Nc1ccc(C(=O)NCc2ccc3c(c2)OCO3)cc1 ?
PKM2 inh: 50.6%

What do the screens show for `O=C(c1cc(S(=O)(=O)N2CCOCC2)ccc1Cl)N1CCN(c2ccccn2)CC1`?
PKM2 inh: 87.3%

How did COc1ccc(-c2[nH]ncc2CNCCn2cccn2)c(F)c1 do in these assays?
PKM2 inh: 54.1%

What do the screens show for `Cc1ccc(/C=C/C(=O)Nc2cccc(S(=O)(=O)N3CCOCC3)c2)o1`?
PKM2 inh: 33.6%

What do the screens show for `Cc1cccc(N2CCN(C(=O)C3CC(=O)N(C4CCCC4)C3)CC2)c1C` (stereo not drawn)?
PKM2 inh: 15.4%

How did O=C1C(c2cc(=O)c3ccccc3[nH]2)=C(O)c2ccccc21 do in these assays?
PKM2 inh: 11.2µM*; PKM2 inh CRC: 16.3µM*; PKM2 FLuc cs: -12.9%; PKM2 LDH couple: inconclusive

What do the screens show for `N#CCn1cnc2sc(-c3ccccc3)cc2c1=O`?
PKM2 inh: 31.3%

Results for CCS(=O)(=O)N1Cc2ccccc2CC1C(=O)Nc1nc2ccccc2[nH]1 (stereo not drawn) ?
PKM2 inh: 35.6%

What do the screens show for `CS(=O)(=O)Nc1ccc(C2=NN(C(=O)c3ccco3)C(c3ccccc3F)C2)cc1` (stereo not drawn)?
PKM2 inh: 118.5%

Results for Clc1ccc(CSc2nnc(-c3cccnc3)n2Cc2ccco2)c(Cl)c1 ?
PKM2 inh: 34.6%

How did CC(NC(=O)COC(=O)c1ccc(N(C)C)cc1)c1ccccc1 (stereo not drawn) do in these assays?
PKM2 inh: 45.8%

What do the screens show for `COc1c(O)c(O)cc2c1oc1c3ccccc3oc(=O)c21`?
PKM2 inh: 38.5%

How did O=C(CSc1ccc(-c2cccs2)nn1)Nc1ccccc1 do in these assays?
PKM2 inh: 44.1%

How did Cc1ccc(-c2nc3ccccn3c2Nc2ccccc2C)o1 do in these assays?
PKM2 inh CRC: 10.0%; PKM2 FLuc cs: 2.2%; PKM2 LDH couple: 4.61µM*

Results for COC(=O)c1ccc(CSc2nc(C)nc3sc(C)c(C)c23)o1 ?
PKM2 inh: 40.3%

Results for C=CCN1CCc2c(cc(O)c(O)c2Cl)C(c2cccc(C)c2)C1 (stereo not drawn) ?
PKM2 inh: 33.1%

How did Cc1ccc(Nc2c(-c3ccc(C)s3)nc3cccc(C)n23)cc1 do in these assays?
PKM2 inh CRC: inconclusive; PKM2 FLuc cs: 0.4%; PKM2 LDH couple: 16.3%

How did COC(=O)c1cc(O)cc(OC)c1Oc1cc(C)cc(O)c1C(=O)O do in these assays?
PKM2 inh: 42.7%

How did CS(=O)(=O)N1CCN(c2ccc([N+](=O)[O-])c(NCc3cccnc3)c2)CC1 do in these assays?
PKM2 inh: 86.8%

What do the screens show for `CCc1ccccc1Nc1nn2c(=O)c3ccc(C(=O)NCc4ccccn4)cc3nc2s1`?
PKM2 inh: 34.2%

What do the screens show for `c1ccc2[nH]c(CSc3nnc(-c4ccncc4)o3)nc2c1`?
PKM2 inh: 134.3%

How did O=C1/C(=C/c2ccc(Cl)cc2)NC(=S)N1Cc1cccnc1 do in these assays?
PKM2 inh: 40.3%

What do the screens show for `CC1=C(C(=O)OCc2ccccc2)C(c2cccc(F)c2)NC(=O)N1` (stereo not drawn)?
PKM2 inh: 0.6%

What do the screens show for `COc1ccc(NC(=O)/C(Cl)=C(/Cl)S(=O)Cc2ccc(Cl)cc2)cn1` (stereo not drawn)?
PKM2 inh: 36.5%

Results for CC(CCc1ccco1)NC(=O)Cn1ncc2c1-c1ccccc1OC2 (stereo not drawn) ?
PKM2 inh: 39.1%

Source: PubChem BioAssay
